# In PMC12215968:
# Legend:
# Test in all cases: cross-linking mass spectrometry
# Conditions in all cases: TSTO, in cells
# HDAC1 = HDAC1 (UniProt Q13547)
# HDAC2 = HDAC2 (UniProt Q92769)
# HMGB1 = HMGB1 (UniProt P09429)
# HMGB2 = HMGB2 (UniProt P26583)
# IPO9 = IPO9 (UniProt Q96P70)
# LDHB = LDHB (UniProt P07195)
# MAP4 = MAP4 (UniProt P27816)
# MCM2 = MCM2 (UniProt P49736)
# MCM7 = MCM7 (UniProt P33993)
# MCM5 = MCM5 (UniProt P33992)
# MCM6 = MCM6 (UniProt Q14566)
# MYDGF = MYDGF (UniProt Q969H8)
# MYH9 = MYH9 (UniProt P35579)
# RPL12 = RPL12 (UniProt P30050)
# NAA15 = NAA15 (UniProt Q9BXJ9)
# NCAPG = NCAPG (UniProt Q9BPX3)
# NEFM = NEFM (UniProt P07197)
# NOPCHAP1 = NOPCHAP1 (UniProt Q8N5I9)
# NUCB1 = NUCB1 (UniProt Q02818)
# OSBPL8 = OSBPL8 (UniProt Q9BZF1)
# PARP1 = PARP1 (UniProt P09874)
# PLS3 = PLS3 (UniProt P13797)
# PRKDC = PRKDC (UniProt P78527)
# PSMD2 = PSMD2 (UniProt Q13200)
# RAN = RAN (UniProt P62826)
# RARS1 = RARS1 (UniProt P54136)
# RNF20 = RNF20 (UniProt Q5VTR2)
# RPL22 = RPL22 (UniProt P35268)
# RPL27 = RPL27 (UniProt P61353)
# RPL34 = RPL34 (UniProt P49207)
# RPL6 = RPL6 (UniProt Q02878)
# RPL7A = RPL7A (UniProt P62424)
# RPS13 = RPS13 (UniProt P62277)
# RPS27A = RPS27A (UniProt P62979)
# RPS6 = RPS6 (UniProt P62753)
# RPS7 = RPS7 (UniProt P62081)
# RRP12 = RRP12 (UniProt Q5JTH9)
# SDHA = SDHA (UniProt P31040)
# SEPTIN11 = SEPTIN11 (UniProt Q9NVA2)
# SEPTIN9 = SEPTIN9 (UniProt Q9UHD8)
# SF3A1 = SF3A1 (UniProt Q15459)
# SF3B5 = SF3B5 (UniProt Q9BWJ5)
# Sequence of SF3B5 (Q9BWJ5 whole entry): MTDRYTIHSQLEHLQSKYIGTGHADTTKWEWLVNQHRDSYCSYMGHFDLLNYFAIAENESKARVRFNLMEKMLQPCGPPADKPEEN
# SMC3 = SMC3 (UniProt Q9UQE7)
# SMC4 = SMC4 (UniProt Q9NTJ3)
# SPTAN1 = SPTAN1 (UniProt Q13813)
# TMEM109 = TMEM109 (UniProt Q9BVC6)
# Sequence of TMEM109 (Q9BVC6 whole entry): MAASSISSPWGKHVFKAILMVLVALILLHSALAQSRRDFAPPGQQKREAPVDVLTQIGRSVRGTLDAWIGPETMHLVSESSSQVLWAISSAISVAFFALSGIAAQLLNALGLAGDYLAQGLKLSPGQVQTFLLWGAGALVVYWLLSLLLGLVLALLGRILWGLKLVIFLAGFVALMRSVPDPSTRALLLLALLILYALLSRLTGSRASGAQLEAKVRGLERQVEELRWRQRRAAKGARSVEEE
# TOP1 = TOP1 (UniProt P11387)
# UBAP2L = UBAP2L (UniProt Q14157)
# USP16 = USP16 (UniProt Q9Y5T5)
# VIM = VIM (UniProt P08670)
# XRCC5 = XRCC5 (UniProt P13010)
# YWHAB = YWHAB (UniProt P31946)
# YWHAH = YWHAH (UniProt Q04917)
# YWHAZ = YWHAZ (UniProt P63104)
# Sequence of YWHAZ (P63104 whole entry): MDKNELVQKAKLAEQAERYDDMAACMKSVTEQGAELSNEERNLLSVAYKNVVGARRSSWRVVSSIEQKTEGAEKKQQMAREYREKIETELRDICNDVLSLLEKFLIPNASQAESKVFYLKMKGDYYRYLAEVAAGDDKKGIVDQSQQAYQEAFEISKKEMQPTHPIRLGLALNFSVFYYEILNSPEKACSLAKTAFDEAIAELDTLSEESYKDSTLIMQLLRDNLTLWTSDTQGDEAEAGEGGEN
# Sequence of YWHAE, P62258 (P62258 whole entry): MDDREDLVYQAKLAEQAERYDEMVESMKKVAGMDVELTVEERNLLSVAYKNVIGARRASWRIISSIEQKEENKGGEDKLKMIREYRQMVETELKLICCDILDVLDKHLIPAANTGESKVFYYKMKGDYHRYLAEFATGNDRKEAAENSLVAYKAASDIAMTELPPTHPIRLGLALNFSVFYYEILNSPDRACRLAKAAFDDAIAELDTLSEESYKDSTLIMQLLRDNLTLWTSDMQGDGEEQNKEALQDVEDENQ
# Sequence of MCM4, P33991 (P33991 whole entry): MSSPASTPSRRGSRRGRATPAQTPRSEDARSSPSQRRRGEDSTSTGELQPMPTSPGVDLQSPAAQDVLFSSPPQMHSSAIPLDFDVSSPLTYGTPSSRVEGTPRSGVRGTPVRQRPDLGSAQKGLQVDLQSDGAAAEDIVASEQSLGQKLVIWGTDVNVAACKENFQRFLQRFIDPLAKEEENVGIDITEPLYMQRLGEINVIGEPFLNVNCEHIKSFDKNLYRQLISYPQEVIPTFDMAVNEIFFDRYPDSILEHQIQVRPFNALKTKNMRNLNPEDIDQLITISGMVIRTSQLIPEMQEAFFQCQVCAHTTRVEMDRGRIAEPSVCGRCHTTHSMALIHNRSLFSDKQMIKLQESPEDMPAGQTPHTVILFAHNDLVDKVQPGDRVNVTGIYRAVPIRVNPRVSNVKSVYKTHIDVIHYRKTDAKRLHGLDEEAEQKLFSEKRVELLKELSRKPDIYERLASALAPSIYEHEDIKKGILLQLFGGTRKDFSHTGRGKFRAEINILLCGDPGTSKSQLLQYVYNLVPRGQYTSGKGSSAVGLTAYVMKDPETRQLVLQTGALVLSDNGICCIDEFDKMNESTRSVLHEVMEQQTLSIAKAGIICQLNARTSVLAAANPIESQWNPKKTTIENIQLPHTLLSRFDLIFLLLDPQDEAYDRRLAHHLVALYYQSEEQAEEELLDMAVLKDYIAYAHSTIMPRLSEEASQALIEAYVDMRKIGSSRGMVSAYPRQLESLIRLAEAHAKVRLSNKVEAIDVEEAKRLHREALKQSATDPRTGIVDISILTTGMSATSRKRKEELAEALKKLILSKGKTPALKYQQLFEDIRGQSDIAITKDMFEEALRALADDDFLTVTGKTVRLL
# Sequence of MCM7 (P33993 whole entry): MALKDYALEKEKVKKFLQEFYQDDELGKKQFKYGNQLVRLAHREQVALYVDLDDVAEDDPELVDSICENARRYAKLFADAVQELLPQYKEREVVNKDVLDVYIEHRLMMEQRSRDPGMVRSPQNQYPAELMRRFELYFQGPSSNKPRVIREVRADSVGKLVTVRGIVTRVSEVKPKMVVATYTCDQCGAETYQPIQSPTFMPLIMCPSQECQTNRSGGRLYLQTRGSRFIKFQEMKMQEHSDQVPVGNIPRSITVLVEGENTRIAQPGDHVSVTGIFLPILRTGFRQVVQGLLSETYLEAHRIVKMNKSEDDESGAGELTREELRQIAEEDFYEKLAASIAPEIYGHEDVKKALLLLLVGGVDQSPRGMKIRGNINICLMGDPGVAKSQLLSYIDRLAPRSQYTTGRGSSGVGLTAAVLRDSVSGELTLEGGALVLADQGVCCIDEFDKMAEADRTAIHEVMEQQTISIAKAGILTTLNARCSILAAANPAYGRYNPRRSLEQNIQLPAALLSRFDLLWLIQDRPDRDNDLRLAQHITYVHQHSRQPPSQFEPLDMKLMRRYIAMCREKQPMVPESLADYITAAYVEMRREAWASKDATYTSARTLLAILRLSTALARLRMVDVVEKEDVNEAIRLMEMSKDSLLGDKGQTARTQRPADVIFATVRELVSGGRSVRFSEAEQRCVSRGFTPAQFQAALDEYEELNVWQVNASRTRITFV
# Sequence of MCM3, P25205 (P25205 whole entry): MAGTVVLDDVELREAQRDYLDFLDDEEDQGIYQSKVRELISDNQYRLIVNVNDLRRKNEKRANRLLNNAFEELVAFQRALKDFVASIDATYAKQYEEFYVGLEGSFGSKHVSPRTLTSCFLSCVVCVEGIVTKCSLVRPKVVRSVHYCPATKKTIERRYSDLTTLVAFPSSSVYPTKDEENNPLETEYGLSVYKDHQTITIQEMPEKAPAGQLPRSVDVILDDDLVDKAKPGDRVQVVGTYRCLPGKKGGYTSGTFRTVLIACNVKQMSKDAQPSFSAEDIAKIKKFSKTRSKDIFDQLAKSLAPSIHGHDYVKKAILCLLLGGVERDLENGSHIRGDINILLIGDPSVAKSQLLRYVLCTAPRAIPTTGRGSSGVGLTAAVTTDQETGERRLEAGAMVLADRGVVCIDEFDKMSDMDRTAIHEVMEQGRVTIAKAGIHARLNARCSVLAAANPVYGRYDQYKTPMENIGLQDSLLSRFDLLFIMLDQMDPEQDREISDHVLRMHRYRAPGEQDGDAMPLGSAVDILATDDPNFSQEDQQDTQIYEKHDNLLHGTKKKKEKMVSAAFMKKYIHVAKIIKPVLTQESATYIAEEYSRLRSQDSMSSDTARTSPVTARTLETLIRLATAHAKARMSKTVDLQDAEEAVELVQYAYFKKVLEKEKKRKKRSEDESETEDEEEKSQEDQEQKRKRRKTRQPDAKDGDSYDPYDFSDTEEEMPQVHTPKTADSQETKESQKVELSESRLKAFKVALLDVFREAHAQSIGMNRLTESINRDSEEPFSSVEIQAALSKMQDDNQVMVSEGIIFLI
# Sequence of MTA2, O94776 (O94776 whole entry): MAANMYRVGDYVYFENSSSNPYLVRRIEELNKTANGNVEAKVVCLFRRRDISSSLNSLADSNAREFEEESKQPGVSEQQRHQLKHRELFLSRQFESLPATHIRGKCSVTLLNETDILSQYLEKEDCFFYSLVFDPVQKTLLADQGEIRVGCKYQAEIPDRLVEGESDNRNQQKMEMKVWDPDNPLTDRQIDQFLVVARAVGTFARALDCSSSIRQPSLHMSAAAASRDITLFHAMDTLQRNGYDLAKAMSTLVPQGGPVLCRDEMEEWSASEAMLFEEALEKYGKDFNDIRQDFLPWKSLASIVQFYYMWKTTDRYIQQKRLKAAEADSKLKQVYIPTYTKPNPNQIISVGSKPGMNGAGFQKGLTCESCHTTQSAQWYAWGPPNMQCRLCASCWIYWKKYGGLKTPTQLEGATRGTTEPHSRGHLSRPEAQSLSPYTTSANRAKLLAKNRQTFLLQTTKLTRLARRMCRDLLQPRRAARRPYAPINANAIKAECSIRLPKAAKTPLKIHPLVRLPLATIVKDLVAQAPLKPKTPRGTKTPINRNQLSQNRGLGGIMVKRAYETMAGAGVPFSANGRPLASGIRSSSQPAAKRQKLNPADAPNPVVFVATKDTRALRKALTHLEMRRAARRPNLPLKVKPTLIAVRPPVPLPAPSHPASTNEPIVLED
# Sequence of HMGB3, O15347 (O15347 whole entry): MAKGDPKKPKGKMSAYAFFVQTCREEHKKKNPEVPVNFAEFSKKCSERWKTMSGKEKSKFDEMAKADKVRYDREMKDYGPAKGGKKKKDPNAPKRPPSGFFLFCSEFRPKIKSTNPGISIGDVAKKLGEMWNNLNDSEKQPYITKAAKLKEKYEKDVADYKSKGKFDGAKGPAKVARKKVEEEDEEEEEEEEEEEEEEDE
# Sequence of HMGB2 (P26583 whole entry): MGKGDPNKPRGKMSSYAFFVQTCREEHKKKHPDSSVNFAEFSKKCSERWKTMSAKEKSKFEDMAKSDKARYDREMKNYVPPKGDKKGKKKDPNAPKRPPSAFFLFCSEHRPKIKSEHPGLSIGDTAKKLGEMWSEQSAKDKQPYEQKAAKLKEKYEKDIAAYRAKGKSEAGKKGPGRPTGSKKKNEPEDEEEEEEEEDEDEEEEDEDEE
# Sequence of HDAC2 (Q92769 whole entry): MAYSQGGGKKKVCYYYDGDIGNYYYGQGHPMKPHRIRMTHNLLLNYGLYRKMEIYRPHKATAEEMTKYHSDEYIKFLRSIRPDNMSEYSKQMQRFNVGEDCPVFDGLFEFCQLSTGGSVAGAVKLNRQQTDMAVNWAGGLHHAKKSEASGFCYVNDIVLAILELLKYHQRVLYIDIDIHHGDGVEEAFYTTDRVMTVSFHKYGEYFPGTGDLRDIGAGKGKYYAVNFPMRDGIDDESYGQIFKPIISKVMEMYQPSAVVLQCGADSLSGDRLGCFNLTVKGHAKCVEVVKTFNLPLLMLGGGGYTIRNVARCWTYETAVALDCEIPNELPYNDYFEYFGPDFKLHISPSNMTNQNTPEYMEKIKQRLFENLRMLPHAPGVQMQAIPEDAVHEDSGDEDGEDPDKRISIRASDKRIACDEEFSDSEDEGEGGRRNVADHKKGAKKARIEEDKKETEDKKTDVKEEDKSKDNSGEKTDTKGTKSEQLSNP
# Sequence of PHF5A, Q7RTV0 (Q7RTV0 whole entry): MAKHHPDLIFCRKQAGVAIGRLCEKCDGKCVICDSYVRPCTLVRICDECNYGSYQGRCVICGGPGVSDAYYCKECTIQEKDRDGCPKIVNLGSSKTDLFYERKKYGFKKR
substance,measurement,setting,value
"MTA2, O94776",cross-linked residues,HDAC1,K71 - K220
same,cross-linked residues,HDAC2,K71 - K221
"HMGB3, O15347",cross-linked residues,HMGB1,K59 - K30
same,cross-linked residues,HMGB2,K59 - K30
"HMGB1, P09429",cross-linked residues,HMGB2,K30 - K59
"RAN, P62826",cross-linked residues,IPO9,K99 - K277
"LDHA, P00338",cross-linked residues,LDHB,K224 - K308
"LMNA, P02545",cross-linked residues,MAP4,K155 - K847
"MCM4, P33991",cross-linked residues,MCM2,K814 - K807
same,cross-linked residues,MCM7,K627 - K596
"MCM3, P25205",cross-linked residues,MCM5,K248 - K272
same,cross-linked residues,MCM7,K435 - K236
"MCM5, P33992",cross-linked residues,MCM6,K696 - K486
"PRKCSH, P14314",cross-linked residues,MYDGF,K436 - K161
"EEF2, P13639",cross-linked residues,MYH9,K438 - K1775
same,cross-linked residues,RPL12,K498 - K40
"NAA10, P41227",cross-linked residues,NAA15,K165 - K286
"NCAPD2, Q15021",cross-linked residues,NCAPG,K1065 - K937
"SAP18, O00422",cross-linked residues,NEFM,K114 - K702
"GAPDH, P04406",cross-linked residues,NOPCHAP1,K263 - K54
"TMED10, P49755",cross-linked residues,NUCB1,K145 - K71
"LIG1, P18858",cross-linked residues,OSBPL8,K240 - K697
"PGK1, P00558",cross-linked residues,PARP1,K6 - K945
"LCP1, P13796",cross-linked residues,PLS3,K88 - K59
"XRCC6, P12956",cross-linked residues,PRKDC,K189 - K2418
"PSMC5, P62195",cross-linked residues,PSMD2,K162 - K41
"HSPA8, P11142",cross-linked residues,RAN,K159 - K28
"QARS1, P47897",cross-linked residues,RARS1,K759 - K20
"RNF40, O75150",cross-linked residues,RNF20,K862 - K834
"H1-2, P16403",cross-linked residues,RPL22,K27 - K5
"ACLY, P53396",cross-linked residues,RPL27,K964 - K93
"RANBP1, P43487",cross-linked residues,RPL34,K179 - K108
"YBX1, P67809",cross-linked residues,RPL6,K170 - K87
"SF3B1, O75533",cross-linked residues,RPL7A,K3 - K97
"PAICS, P22234",cross-linked residues,RPS13,K110 - K27
"PSMA4, P25789",cross-linked residues,RPS27A,K239 - K107
"ASNS, P08243",cross-linked residues,RPS6,K511 - K243
"SRP9, P49458",cross-linked residues,RPS7,K60 - K160
"BYSL, Q13895",cross-linked residues,RRP12,K139 - K185
"SDHB, P21912",cross-linked residues,SDHA,K167 - K167
"SEPTIN7, Q16181",cross-linked residues,SEPTIN11,K388 - K378
"MCL1, Q07820",cross-linked residues,SEPTIN9,K5 - K141
"SF3A2, Q15428",cross-linked residues,SF3A1,K190 - K264
"SF3B3, Q15393",cross-linked residues,SF3B5,K137 - K17
"PHF5A, Q7RTV0",cross-linked residues,SF3B5,K13 - K17
"RPL13, P26373",cross-linked residues,SMC3,K200 - K680
"NCAPH, Q15003",cross-linked residues,SMC4,K725 - K99
"SPTBN1, Q01082",cross-linked residues,SPTAN1,K1824 - K613
"CANX, P27824",cross-linked residues,TMEM109,K516 - K215
"PSMD3, O43242",cross-linked residues,TOP1,K315 - K666
"RPS7, P62081",cross-linked residues,UBAP2L,K160 - K109
"TKT, P29401",cross-linked residues,USP16,K319 - K339
"NEFM, P07197",cross-linked residues,VIM,K139 - K143
"PAPSS2, O95340",cross-linked residues,XRCC5,K5 - K144
"YWHAQ, P27348",cross-linked residues,YWHAB,K85 - K11
"YWHAE, P62258",cross-linked residues,YWHAH,K12 - K69
same,cross-linked residues,YWHAZ,K12 - K68
"YWHAG, P61981",cross-linked residues,YWHAZ,K10 - K85
